Measurements: the supplement of paper PMC10849652
Targets with a hit are over-represented here; the source holds about 7,900 in all. About 0.6% of all pairs of compound and target were hits.

Tests used:
Experiment in all cases: log2 fold change, soluble protein after heating vs DMSO (PISA); higher = thermal stabilisation; K562 cells, 10 uM, 30 min; active = over 0.2 and 3.5 SD of the protein, either way, in both replicates (recomputed)
[1] = compound: C1=CC=C(C=C1)[C@H](COC2=CC3=C(C=C2)NC(=O)N3)NC(=O)C4=CC=CN(C4=O)CC5=CC(=C(C=C5)F)F
How it was run: (§1)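 Aliquots of K562 cells (2×10^6 cells/mL) treated with 10 μM compound for 30 min were heated for 3 min over 48°C-58°C. After pooling and extraction in PBS with 0.5% NP-40 at 4°C, soluble protein from a 21,000xg, 90 min spin was quantified by TMTpro 16plex LC-MS/MS with channel sums equalised. Thermal stability is expressed against control samples, from duplicates, as a log2 fold change.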

[2] = compound: CC1=C(SC2=C1C(=N[C@H](C3=NN=C(N32)C)CC(=O)N)C4=CC=C(C=C4)Cl)C
How it was run: as §1

[3] = compound: CC1=C2C(=CC=C1)N=C(N(C2=O)C3=CC=CC=C3C)CN4C=NC5=C(N=CN=C54)N
How it was run: as §1

[4] = compound: Cc1sc2c(c1C)C(c1ccc(Cl)cc1)=N[C@@H](CC(=O)OC(C)(C)C)c1nnc(C)n1-2
How it was run: as §1

[5] = compound: c1ccc([C@@H]2C[C@H]2NC2CCNCC2)cc1
How it was run: as §1

Measured: log2 fold change

CENPE (UniProt Q02224)
inactive: [1] -0.005 | [2] -0.139 | [3] 0.049 | [4] -0.001 | [5] -0.362

CPD (UniProt O75976)
Chain of UniProt O75976 (O75976 whole entry, looked up): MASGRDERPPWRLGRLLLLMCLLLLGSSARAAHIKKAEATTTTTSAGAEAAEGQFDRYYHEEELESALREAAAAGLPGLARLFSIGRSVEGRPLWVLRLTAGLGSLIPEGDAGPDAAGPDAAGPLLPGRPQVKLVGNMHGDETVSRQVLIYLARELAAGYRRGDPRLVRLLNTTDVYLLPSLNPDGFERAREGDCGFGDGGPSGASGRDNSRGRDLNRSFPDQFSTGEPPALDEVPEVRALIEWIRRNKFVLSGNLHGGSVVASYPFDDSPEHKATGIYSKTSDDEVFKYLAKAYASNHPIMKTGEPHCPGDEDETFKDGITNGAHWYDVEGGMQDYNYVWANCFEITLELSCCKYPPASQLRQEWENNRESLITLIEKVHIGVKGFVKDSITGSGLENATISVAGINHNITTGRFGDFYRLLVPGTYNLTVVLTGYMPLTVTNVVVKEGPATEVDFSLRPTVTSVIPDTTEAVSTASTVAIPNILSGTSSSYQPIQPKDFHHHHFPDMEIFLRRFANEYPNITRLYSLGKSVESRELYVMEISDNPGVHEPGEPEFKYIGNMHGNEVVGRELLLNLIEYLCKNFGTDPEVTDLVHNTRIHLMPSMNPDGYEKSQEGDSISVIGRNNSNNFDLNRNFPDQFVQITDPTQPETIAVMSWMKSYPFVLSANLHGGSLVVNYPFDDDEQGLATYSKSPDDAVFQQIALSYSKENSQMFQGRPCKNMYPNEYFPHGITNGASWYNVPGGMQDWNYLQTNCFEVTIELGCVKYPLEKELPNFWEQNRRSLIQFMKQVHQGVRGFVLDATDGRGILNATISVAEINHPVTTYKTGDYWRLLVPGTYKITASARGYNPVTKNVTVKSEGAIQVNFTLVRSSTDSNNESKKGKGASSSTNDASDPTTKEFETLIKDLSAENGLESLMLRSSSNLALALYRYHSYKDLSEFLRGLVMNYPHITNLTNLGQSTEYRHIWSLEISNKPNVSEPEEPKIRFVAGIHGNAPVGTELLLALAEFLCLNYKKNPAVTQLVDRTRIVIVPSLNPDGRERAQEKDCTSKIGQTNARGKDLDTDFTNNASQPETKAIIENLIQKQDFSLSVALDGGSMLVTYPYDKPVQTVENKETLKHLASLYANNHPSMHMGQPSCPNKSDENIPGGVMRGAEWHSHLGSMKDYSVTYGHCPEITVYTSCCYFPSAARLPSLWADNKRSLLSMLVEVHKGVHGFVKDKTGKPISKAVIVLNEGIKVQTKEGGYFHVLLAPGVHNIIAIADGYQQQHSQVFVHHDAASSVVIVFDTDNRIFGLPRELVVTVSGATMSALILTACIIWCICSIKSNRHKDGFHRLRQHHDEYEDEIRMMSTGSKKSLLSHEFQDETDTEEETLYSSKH
inactive: [1] 0.008 | [2] 0.014 | [3] 0.044 | [4] -0.013 | [5] 0.053

CHCHD2 (UniProt Q9Y6H1)
Chain of UniProt Q9Y6H1 (Q9Y6H1 whole entry, looked up): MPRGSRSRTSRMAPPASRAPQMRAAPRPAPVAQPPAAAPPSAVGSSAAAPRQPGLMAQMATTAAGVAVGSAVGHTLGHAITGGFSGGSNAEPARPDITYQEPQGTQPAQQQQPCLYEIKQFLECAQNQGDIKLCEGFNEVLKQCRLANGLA
inactive: [1] -0.016 | [2] 0.082 | [3] -0.007 | [4] -0.065 | [5] -0.011

CDK13 (UniProt Q14004)
inactive: [1] 0.031 | [2] 0.019 | [3] -0.017 | [4] 0.161 | [5] -0.004

CCNK isoform 4 (UniProt O75909)
Chain of UniProt O75909 (O75909 whole entry, looked up): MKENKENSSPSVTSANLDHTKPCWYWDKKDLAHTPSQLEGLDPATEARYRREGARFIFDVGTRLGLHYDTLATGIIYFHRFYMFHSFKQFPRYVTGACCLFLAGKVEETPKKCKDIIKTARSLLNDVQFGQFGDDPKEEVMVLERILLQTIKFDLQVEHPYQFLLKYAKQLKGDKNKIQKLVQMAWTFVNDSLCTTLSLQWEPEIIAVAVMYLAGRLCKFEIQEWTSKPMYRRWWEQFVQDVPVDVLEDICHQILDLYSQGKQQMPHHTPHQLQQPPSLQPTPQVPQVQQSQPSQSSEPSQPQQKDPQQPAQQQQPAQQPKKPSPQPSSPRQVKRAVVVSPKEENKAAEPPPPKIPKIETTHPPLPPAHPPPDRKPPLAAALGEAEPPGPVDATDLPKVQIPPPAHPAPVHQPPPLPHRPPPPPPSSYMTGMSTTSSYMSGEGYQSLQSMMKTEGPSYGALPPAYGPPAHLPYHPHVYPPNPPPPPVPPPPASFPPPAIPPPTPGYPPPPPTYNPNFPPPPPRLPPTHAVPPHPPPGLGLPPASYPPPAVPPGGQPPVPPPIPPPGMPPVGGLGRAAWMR
inactive: [1] 0.045 | [2] -0.115 | [3] 0.015 | [4] 0.103 | [5] 0.069

COPS8 (UniProt Q99627)
Chain of UniProt Q99627 (Q99627 whole entry, looked up): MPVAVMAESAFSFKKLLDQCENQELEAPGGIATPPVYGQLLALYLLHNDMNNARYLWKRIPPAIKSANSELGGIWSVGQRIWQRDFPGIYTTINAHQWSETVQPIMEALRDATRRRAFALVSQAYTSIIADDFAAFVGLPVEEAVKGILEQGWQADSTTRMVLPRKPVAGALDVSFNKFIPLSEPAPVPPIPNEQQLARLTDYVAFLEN
inactive: [1] 0.002 | [2] 0.086 | [3] 0.039 | [4] -0.123 | [5] -0.014

CAVIN1 (UniProt Q6NZI2)
Chain of UniProt Q6NZI2 (Q6NZI2 whole entry, looked up): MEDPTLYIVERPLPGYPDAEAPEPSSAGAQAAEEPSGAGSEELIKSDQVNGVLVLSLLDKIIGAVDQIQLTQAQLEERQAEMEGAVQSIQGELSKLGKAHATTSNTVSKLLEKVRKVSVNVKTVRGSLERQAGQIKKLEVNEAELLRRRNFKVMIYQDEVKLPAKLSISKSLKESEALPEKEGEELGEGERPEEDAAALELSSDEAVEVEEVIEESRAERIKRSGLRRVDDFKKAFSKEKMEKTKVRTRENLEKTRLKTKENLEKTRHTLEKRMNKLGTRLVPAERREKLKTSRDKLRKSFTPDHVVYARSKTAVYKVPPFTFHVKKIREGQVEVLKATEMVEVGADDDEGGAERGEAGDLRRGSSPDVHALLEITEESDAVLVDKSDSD
inactive: [1] 0.017 | [2] -0.127 | [3] -0.103 | [4] 0.101 | [5] 0

C4orf33 (UniProt Q8N1A6)
Chain of UniProt Q8N1A6 (Q8N1A6 whole entry, looked up): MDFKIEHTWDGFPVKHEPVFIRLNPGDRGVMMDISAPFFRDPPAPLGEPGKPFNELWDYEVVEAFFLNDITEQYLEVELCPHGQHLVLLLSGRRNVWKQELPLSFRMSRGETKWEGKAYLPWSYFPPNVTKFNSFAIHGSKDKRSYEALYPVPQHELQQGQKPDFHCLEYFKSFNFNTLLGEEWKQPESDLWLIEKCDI
inactive: [1] -0.041 | [2] 0.176 | [3] 0.066 | [4] 0.024 | [5] -0.003

COCH (UniProt O43405)
Chain of UniProt O43405 (O43405 whole entry, looked up): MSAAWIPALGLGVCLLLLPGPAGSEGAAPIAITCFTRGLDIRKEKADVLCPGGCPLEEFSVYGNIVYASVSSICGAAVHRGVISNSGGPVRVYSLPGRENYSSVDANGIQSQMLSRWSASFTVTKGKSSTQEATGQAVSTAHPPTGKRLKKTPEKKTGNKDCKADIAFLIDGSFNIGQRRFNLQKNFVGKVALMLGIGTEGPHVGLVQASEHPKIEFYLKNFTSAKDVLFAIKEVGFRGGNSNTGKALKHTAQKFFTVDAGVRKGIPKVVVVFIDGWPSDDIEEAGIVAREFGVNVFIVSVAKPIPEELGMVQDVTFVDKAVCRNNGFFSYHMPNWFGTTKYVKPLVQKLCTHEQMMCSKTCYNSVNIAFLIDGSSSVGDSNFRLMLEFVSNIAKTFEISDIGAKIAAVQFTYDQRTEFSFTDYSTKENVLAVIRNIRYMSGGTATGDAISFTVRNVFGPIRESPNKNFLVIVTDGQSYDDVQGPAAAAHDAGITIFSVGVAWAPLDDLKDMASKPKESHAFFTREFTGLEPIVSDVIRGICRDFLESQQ
inactive: [1] 0.006 | [2] 0.061 | [3] -0.193 | [4] 0.144 | [5] 0.006

CNOT4 isoform 6 (UniProt O95628)
Chain of UniProt O95628 (O95628 whole entry, looked up): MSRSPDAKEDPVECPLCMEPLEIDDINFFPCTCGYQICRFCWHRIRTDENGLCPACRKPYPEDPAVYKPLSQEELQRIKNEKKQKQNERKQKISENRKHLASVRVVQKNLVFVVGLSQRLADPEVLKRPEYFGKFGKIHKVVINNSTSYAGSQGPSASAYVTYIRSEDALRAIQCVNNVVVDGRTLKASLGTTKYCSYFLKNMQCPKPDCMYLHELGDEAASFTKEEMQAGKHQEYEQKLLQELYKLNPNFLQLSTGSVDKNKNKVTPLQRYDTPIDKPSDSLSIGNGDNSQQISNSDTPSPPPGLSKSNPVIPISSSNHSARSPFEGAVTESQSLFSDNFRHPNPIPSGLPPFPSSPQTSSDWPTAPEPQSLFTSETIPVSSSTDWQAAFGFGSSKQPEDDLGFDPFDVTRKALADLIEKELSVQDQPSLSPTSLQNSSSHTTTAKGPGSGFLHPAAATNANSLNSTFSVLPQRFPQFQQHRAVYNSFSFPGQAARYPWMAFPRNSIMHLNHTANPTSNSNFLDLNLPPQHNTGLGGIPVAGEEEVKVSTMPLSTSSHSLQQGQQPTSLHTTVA
inactive: [1] -0.019 | [2] 0.012 | [3] 0.068 | [4] -0.01 | [5] 0.018

CHKA (UniProt P35790)
Chain of UniProt P35790 (P35790 whole entry, looked up): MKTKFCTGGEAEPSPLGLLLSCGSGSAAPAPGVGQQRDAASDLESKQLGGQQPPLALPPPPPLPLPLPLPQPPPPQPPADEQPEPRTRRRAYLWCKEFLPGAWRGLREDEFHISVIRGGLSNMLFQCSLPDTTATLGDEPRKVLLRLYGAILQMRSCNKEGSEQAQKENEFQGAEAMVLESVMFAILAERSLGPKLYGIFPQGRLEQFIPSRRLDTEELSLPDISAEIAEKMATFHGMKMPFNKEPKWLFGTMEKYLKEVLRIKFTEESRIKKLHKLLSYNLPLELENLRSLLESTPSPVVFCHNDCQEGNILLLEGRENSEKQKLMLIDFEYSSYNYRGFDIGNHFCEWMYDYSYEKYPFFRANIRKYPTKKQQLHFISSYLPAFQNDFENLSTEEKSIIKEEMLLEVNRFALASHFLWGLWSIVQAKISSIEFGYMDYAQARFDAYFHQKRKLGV
inactive: [1] -0.055 | [2] -0.023 | [3] 0.124 | [4] -0.004 | [5] 0.19

CALCOCO2 isoform 4 (UniProt Q13137)
Chain of UniProt Q13137 (Q13137 whole entry, looked up): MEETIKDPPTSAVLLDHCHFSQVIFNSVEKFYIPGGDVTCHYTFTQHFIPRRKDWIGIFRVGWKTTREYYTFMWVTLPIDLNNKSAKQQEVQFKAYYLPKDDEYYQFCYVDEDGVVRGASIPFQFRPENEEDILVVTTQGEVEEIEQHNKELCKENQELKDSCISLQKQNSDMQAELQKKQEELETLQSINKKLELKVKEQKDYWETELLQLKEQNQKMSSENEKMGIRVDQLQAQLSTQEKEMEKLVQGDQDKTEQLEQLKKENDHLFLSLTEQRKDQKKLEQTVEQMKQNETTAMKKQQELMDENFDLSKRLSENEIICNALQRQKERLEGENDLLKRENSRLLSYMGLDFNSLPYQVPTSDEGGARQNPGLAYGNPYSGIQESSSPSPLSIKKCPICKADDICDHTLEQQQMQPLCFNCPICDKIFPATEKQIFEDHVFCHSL
inactive: [1] -0.036 | [2] -0.002 | [3] -0.04 | [4] 0.049 | [5] 0.026
